Data reported in PubChem BioAssay AID1619 (SRMLSC, 2009).
Among all 220,000 compounds or so, about 830 (0.38%) were called active.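 How the source made its calls: active means compound inhibiting the enzyme by more than half at any dose during confirmatory dose-response retesting; inconclusive means strong single-dose inhibitors picked by rank but not retested; inactive means the rest.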 A selection follows. Measured potencies and affinities stand elsewhere.

Each compound was assayed against Leucine aminopeptidase (Plasmodium falciparum (isolate 3D7)) (UniProt Q8IL11) (assay: P. falciparum M17LAP inhibitors, primary screen, biochemical, fluorogenic H-Leu-NHMec substrate, 1536-well (AID 1619;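 further: plate controls were full reaction with DMSO carrier for no effect and no enzyme background for full effect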)). Conditions: recombinant M17LAP, H-Leu-NHMec fluorogenic kinetic assay; at 30 µM; active compounds read high.
Sequence of Leucine aminopeptidase (Plasmodium falciparum (isolate 3D7)) (Q8IL11 whole entry, looked up): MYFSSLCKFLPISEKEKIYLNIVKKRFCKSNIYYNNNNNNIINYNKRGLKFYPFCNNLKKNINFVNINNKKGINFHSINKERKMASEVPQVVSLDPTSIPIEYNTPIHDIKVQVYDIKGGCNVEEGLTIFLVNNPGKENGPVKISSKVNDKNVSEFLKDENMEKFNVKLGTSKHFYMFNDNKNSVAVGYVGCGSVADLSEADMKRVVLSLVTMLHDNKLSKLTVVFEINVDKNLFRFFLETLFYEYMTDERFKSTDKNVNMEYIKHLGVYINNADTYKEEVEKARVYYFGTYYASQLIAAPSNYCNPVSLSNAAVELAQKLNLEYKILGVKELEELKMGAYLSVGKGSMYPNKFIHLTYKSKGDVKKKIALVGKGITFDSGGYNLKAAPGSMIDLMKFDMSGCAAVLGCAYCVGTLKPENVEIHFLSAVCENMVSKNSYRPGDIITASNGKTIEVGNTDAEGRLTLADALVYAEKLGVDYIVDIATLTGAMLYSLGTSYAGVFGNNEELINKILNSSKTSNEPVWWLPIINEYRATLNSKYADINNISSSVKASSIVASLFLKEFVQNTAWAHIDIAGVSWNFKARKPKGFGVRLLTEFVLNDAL

inhibition, inactive:
CCOC(=O)c1sc(NNC(=O)c2ccc(F)cc2)nc1C 4.21%
CC(=O)c1cc(-c2ccccc2)n(CC(=O)N2CCC(N3CCCCC3)CC2)c1C 5.06%
CCOCc1nc(C)c(Cl)c(NS(=O)(=O)c2ccc(N)cc2)n1 -2.71%
CCCCCCCCn1c(N2CCN(c3cccc(Cl)c3)CC2)nc2c1c(=O)[nH]c(=O)n2C 0.06%
COc1ccc(NC(=O)CSc2nc3c(c(=O)[nH]2)CCC3)cc1OC 7.54%
COc1ccc2nc(SCC(=O)Nc3ccc4c(c3)CCC4)[nH]c2c1 5.26%
Cc1ccc(NC(=O)CSc2n[nH]c(-c3ccncc3)n2)cc1C 13.3%
CCCn1c(SCC(=O)Nc2ccc3c(c2)CCC3)n[nH]c1=O 24.5%
CCOC(=O)c1ccc(NC(=O)CSc2nc(SC)ns2)cc1 4.11%
COc1ccc(C(=O)CNc2ccc(C)cc2C)cc1 -4.8%
O=C(CSc1nc2nn(-c3ccccc3)c(=O)c-2c2n1CCCCC2)NCCc1ccccc1 -13.9%
O=C(Nc1cc2c(oc1=O)CCCC2=O)c1ccccc1 1.43%
CC1=C(C(=O)Nc2ccccc2)C(c2ccc(Cl)cc2)n2c(s/c(=C/c3cccc(OCC(=O)O)c3)c2=O)=N1 (centres undefined) 4.09%
COc1cccc(C2C(C(=O)Nc3ccccc3)=C(C)N=c3s/c(=C/c4ccc(OCC(=O)O)cc4)c(=O)n32)c1 (centres undefined) 55.7%
N=C1N(/N=C/c2ccccc2)C(=Nc2ccccc2)C(=S)N1c1ccccc1 16.1%
O=C1CC(N2CCC(c3nc4ccccc4s3)CC2)C(=O)N1Cc1ccccc1 (centres undefined) -10.9%
CCN(c1ccccc1)S(=O)(=O)c1ccc2[nH]c(=O)[nH]c2c1 -1.87%
Cc1cccc(N(C)S(=O)(=O)c2ccc3[nH]c(=O)c(=O)[nH]c3c2)c1 53.7%
O=C(CSc1ccc2nnc(-c3ccccn3)n2n1)Nc1ccc2c(c1)OCO2 7.14%
CCOC(=O)N1CCC(NC(=O)C2CCCN(S(C)(=O)=O)C2)CC1 (centres undefined) 5.41%
COCCOC(=O)C1=C(C)NC(=O)NC1c1c(F)cccc1Cl (centres undefined) -12.3%
O=C(Cn1cc([N+](=O)[O-])cn1)Nc1cccnc1 1.1%
Cc1sc(NC(=O)c2cccs2)c(C(=O)OC(C)C)c1C 9.67%
CC(=O)Nc1sc(C)c(C)c1C(=O)OC(C)C 14.2%
CCOC(=O)c1c(NC(=O)C2CC=CCC2C(=O)O)sc(C)c1CC (centres undefined) 5.22%
COC(=O)c1c(NC(=O)C2CC=CCC2C(=O)O)sc(C(N)=O)c1C (centres undefined) 51.5%
COc1ccc(CCNC(=O)C2CC(=O)N(c3ccc(Br)cc3)C2)cc1OC (centres undefined) 3.2%
Cc1ccnc2ccc(SC(F)(F)F)cc12 1.01%
COC(=O)c1cccc(NC(=O)COC(=O)CSc2nc(C)cc(C)n2)c1 5.31%
CC(=O)c1cccc(NC(=O)CN2C(=O)C3C4C=CC(C4)C3C2=O)c1 (centres undefined) 31.7%
COC(=O)c1cccc(NC(=O)CSc2nnc(C)n2C)c1 12.6%
Cn1ccnc1SCC(=O)Nc1cccc(C(F)(F)F)c1 15.9%
Cc1cccc(NC(=O)CSc2nc(N)cc(N)n2)c1 34.4%
COc1cccc(NC(=O)CSc2nc(N)cc(N)n2)c1 47.2%
CCOC(=O)c1ccc(NC(=O)CN2C(=O)C3C4C=CC(C4)C3C2=O)cc1 (centres undefined) 28.7%
Cc1cc(C(F)(F)F)nc(SCC(=O)Nc2ccccc2)n1 -7.44%
CCCNC(=O)Nc1ccc(C(F)(F)F)cc1 6.33%
CC1(C)CC(=O)c2cnc(NC(=O)CSc3nc4ccccc4o3)nc2C1 8.26%
NC(=O)c1cc(-c2ccncc2)nc2ccc(Cl)cc12 8.6%
Cn1c(=O)n(C)c2cc(S(=O)(=O)Nc3ccccc3O)ccc21 -0.99%
C/C(=C1/SC(N2CC(C)OC(C)C2)=NC1=O)c1ccccc1 (centres undefined) 1.49%
Cc1ccc(S(=O)(=O)Nc2nc(C)cc(NCCN)n2)cc1 -5.52%
CCOC(=O)N1CCN(CCC(=O)Nc2ccc(OC)cc2)CC1 5.12%
Cc1ccc2nsnc2c1S(=O)(=O)Nc1cccc2nsnc12 2.26%
Cc1cc(C)c(S(=O)(=O)Nc2cccc3nsnc23)c(C)c1 3.04%
COC(=O)c1cc(C#N)c(NCc2ccccc2)nc1C -1.82%
Cc1nn(C)cc1CN(C)C(=O)c1cc(COc2ccc(F)cc2F)on1 -16.1%
O=C1OCC2OC(O)C(O)C(O)C2OC(=O)c2cc(O)c(O)c(O)c2-c2c(O)c(O)c3oc(=O)c4c(c(O)c(O)c5oc(=O)c2c3c54)-c2c1cc(O)c(O)c2O (centres undefined) 20.8%
COc1cccc(NC(=O)Cn2c(=O)n(CCC(=O)NCc3ccco3)c(=O)c3ccccc32)c1 -7.32%
CCn1c(N2CCN(CC(=O)c3c(C)n(C)c4ccccc34)CC2)nc2c1c(=O)[nH]c(=O)n2C 16.3%
CN(Cc1nc(Cc2ccccc2F)no1)CC1(N2CCOCC2)CCCCC1 -3.08%
CN(Cc1cc2ccccc2[nH]c1=O)C(=O)COc1ccccc1 -2.37%
O=C1C2CC=C(Cl)CC2C(=O)N1CCC[n+]1ccccc1 (centres undefined) -3.64%
O=C1C2CC=C(Cl)CC2C(=O)N1CCc1ccccc1 (centres undefined) 51.8%
CCOC(=O)N1CCN(C(c2ccc(F)cc2)c2sc3nc(C)nn3c2O)CC1 (centres undefined) -1.83%
C=CCO/N=C(\C)c1c(O)c(C)c(-c2ccccc2)n(-c2ccccc2)c1=O 54%
CCO/N=C(/C)c1c(O)c(C)c(-c2ccccc2)n(-c2ccccc2)c1=O 45.5%
C/C(=N/O)c1c(O)c(C)c(-c2ccccc2)n(-c2ccccc2)c1=O 46.8%
CC(=O)c1c(O)c(C)c(-c2ccccc2)n(-c2ccccc2)c1=O 31.5%
COc1cc(/C=N/NC(=O)c2sc(N)c(C#N)c2C)ccc1O 3.64%
COc1ccc(Cn2c(SC)nc3ccccc32)cc1[N+](=O)[O-] -7.5%
CCCn1nnc(NC(=O)c2ccc(Br)cc2)n1 -4.35%
Cc1ccsc1/C=N/NC(=O)CSCc1ccc(Cl)cc1 3.08%
Cc1cc(C)c(S(=O)(=O)Nc2c(C)[nH]c(=O)[nH]c2=O)c(C)c1 -3%
Cc1cccc2cc(CN(Cc3ccc(F)cc3)C(=O)N3CCOCC3)c(=O)[nH]c12 6.9%
COc1cccc(Nc2nnc(SCC(=O)N3CCOCC3)s2)c1 31.6%
O=C(Cc1cccs1)Nc1nnc(SCC(=O)N2CCCCC2)s1 4.31%
COc1ccccc1Nc1nnc(SCC(=O)N2CCCC2)s1 28.9%
CN1/C(=C\C(=O)CSc2nnc(N)s2)C(C)(C)c2ccccc21 30.2%
CN1/C(=C\C(=O)CSc2nnc(NCc3ccccc3)s2)C(C)(C)c2ccccc21 -5.09%
CC1CCCC(C)N1C(=O)CSc1nnc(NC(=O)c2cccs2)s1 (centres undefined) 35.8%
COc1ccc(NC(=O)COC(=O)C2=COCCO2)cc1OC -5.64%
O=C(CN1CCCCC1)NC(=O)NCc1ccccc1 -1.39%
C=CCNC(=O)C(=O)c1cccn1-c1ccsc1C(=O)OC 1.96%
CCOP(=O)(OCC)C(Nc1cccc([N+](=O)[O-])c1)c1ccccc1 (centres undefined) -1.19%
CC(C)CSc1nnc2[nH]c(=O)cc(N)n12 -1.75%
CCOC(=O)c1oc2cc(O)ccc2c(=O)c1-c1ccc(OC)cc1 14.6%
COC(=O)N/N=C/c1c[nH]c2ccccc12 14.5%
Fc1c(F)c(F)c(N/N=C/c2c[nH]c3ccccc23)c(F)c1F -1.25%
COc1cccc(NC(=O)Nc2nnc(CC(=O)NCc3ccccc3)s2)c1 8.42%
COc1ccc(NC(=O)CSc2ncc(-c3ccc(F)cc3)n2Cc2ccco2)cc1 -16.2%
CCCOC(=O)c1c(NC(=O)C2CCCO2)sc(C(=O)OC)c1C (centres undefined) 8.59%
COc1ccc(-c2ccnc(SCC(=O)Nc3ccccn3)n2)cc1 7.81%
Cc1cc(-c2ccccc2)nc(SCC(=O)N2CCCC2)n1 1.7%
O=C(CSc1nc(O)cc(=O)n1-c1ccccc1)Nc1ccccn1 14.8%
CC1CCCCN1C(=O)CSc1nc(-c2ccccc2)cn1N (centres undefined) 14.6%
O=C(N1CCC(O)(c2cccnc2)CC1)C12CC3CC(CC(C3)C1)C2 3.02%
Cc1oc(C(C)(C)C)cc1C(N)=O 5.9%
Cc1c(N(C(=O)CNC(=O)c2ccccc2)C2(C(=O)NC3CCCCC3)CCCCC2)c(=O)n(-c2ccccc2)n1C -1.39%
Clc1ccc(Nc2ccc(-n3ccnc3)nn2)cc1Cl 2.24%
Cc1cc(C(=O)NCc2cccs2)n(-c2ccccc2)n1 -1.13%
COc1ccccc1NC(=S)NC(=O)c1c(-c2ccccc2Cl)noc1C -2.71%
CC(C)NC(=O)/C(C#N)=C/c1ccc(N(C)C)o1 48.4%
CC(C)NC(=O)/C(C#N)=C\c1ccc(N(C)C)o1 38%
